The values below come from PubChem BioAssay AID1345082 (National Center for Advancing Translational Sciences (NCATS), 2018).

Each structure is given as a SMILES string. Among all 94,000 compounds or so, about 4,000 (4.3%) were called active. Inconclusive results (about 29%) are left out. Calls come from the whole dose curve; as a rule, active = well fitted inhibition curve with a large enough effect; inconclusive = small, poorly fitted or top-dose-only effect; inactive = no such curve, though single readings can be large or run the other way. Shown is part of a subset that was picked to be rich in actives. Where a call stands in place of a potency, no number is given.
Potency is the fitted concentration of half-maximal effect.

The experiment is described as follows: Cytotoxic Profiling in NIH 3T3 Cell Line of Diverse Libraries Using Quantitative High-Throughput Screening. Note: nearly all actives have a fitted effect of over 55% in size. The following applies: NIH 3T3 viability, CellTiter-Glo ATP luminescence, 48-72 h; series mostly up to 96.7 µM. An excerpt: Cell-based phenotypic screening is a commonly used approach to discover biological pathways, novel drug targets, chemical probes and high-quality hit-to-lead molecules. Many hits identified from high-throughput screening campaign are ruled out through a series of follow-up potency, selectivity/specificity, and cytotoxicity assays. Prioritization of molecules with little or no cytotoxicity for a more in-depth downstream evaluation influence the future direction of projects, so cytotoxicity profiling of the screening libraries at early stage is essential for increasing the likelihood of candidate success. In this study, we analyzed results from a cell-based cytotoxicity screening campaign, comprising nearly 10,000 compounds in NCATS annotated libraries, and over 100,000 compounds in a diversity library, evaluated in four normal cell lines (HEK 293, NIH 3T3, CRL-7250 and HaCat) and a cancer cell line (KB 3-1, a HeLa subline) with overall screening outcomes, hit rates, pan-activity and selectivity. For the annotated library, we also examined the primary targets and mechanistic pathways regularly associated with cell death. To our knowledge, this is the first study to use high-throughput screening to profile large libraries for cytotoxicity assessment in both normal and cancer cell lines. In summary, the results generated here constitutes a valuable resource for the scientific community and provides insight on identifying cytotoxic compounds with particular mechanisms of action, and prioritizing compounds with suitable cytotoxicity profile for further evaluation.
NIH 3T3 cells were seeded into white 1536-well plates using a Multidrop Combi peristaltic dispenser (ThermoFisher, Waltham, MA) at a density of 400 cells/well in 5 uL of medium respectively. A pintool (Kalypsys) was used to transfer 23 nL of compound solution to the 1536-well assay plates. After 48 or 72 hr incubation at 37 degree Celsius, 5% CO2 and 95% humidity, 2.5 uL of CellTiter-Glo (Promega) was dispensed into each well using a dispenser (Aspect Automation, St. Paul, MN) with solenoid valves (Lee Valves, Westbrook CT). Plates were left at room temperature for 10 min before imaging the ATP-coupled luminescence using a ViewLux microplate imager (PerkinElmer, Waltham, MA).
For orientation: Cellular ATP, detected with luciferase, serves as a proxy for viable cell number.
`COc1cc2c(cc1OCc1ccccc1)NC(=O)C21CCN(CCC(C)C)CC1`: the Potency is 89.1 µM (active).
The entry for `CC1=NOC2(CCN(Cc3cncs3)C2)C1` (stereo not given) is “inactive”; for `COc1ccc(C(=O)NC[C@H]2C[C@@H]3CCN2C[C@@H]3c2cc(-c3ccccc3)nn2C)cc1` it is 89.1 µM (active); for `CN(C)[C@@H]1CN(C(=O)Cc2ccc(F)cc2)C[C@H]1CO` it is “inactive”.
The entry for `CCC(=O)N1CCC2(CC1)c1nccn1-c1ccccc1CN2CC(C)C` is “inactive”; for `O=[S+]1([O-])NCC2(CCN(Cc3cccnc3)C2)Oc2ncccc21` (stereo not given) it is “inactive”.
The entry for `COc1cc2c(cc1OC1CCCC1)NC(=O)C21CCN(C(=O)c2ccnn2C)CC1` is “inactive”.
For `Cn1nc(-c2cccs2)cc1[C@H]1CN2CC[C@H]1C[C@@H]2CNC(=O)CCCC(=O)O`, the Potency entry was “inactive”.
The entry for `O=C([C@H]1CN2CCC1C[C@@H]2Cn1cc(-c2ccccc2)nn1)N1CCOCC1` (stereo not given in full) is “inactive”; for `COc1ccc([C@@H]2CN(C(=O)c3c(C)noc3C)[C@@H]3C4CCN(CC4)[C@@H]32)cc1` it is “inactive”.
In the case of `CN(C)C(=O)[C@H]1CN2CCC1C[C@@H]2Cn1cc(-c2ccc(-c3ccccc3)cc2)nn1` (stereo not given in full) it was “inactive”; in that of `COc1cc2c(cc1OCc1ccccc1)NC(=O)C21CCN(C(=O)C(C)C)CC1`, 14.1 µM (active).
In the case of `COc1cc2c(cc1-c1ccncc1)NC(=O)C21CCN(C(C)=O)CC1` it was 28.2 µM (active).
As for `COc1ccccc1-c1cc([C@H]2CN3CC[C@H]2C[C@@H]3CNC(C)=O)n(C)n1`, the Potency entry is “inactive”.
Take `O=C(Cc1ccc(F)cc1)N1CCN(C2CCN(Cc3cccnc3)C2=O)CC1` (stereo not given): the Potency entry is “inactive”.
In the case of `O=C1NC2(Cc3ccccc31)CN(Cc1ccncc1)C2` it was “inactive”; in that of `CCCSc1ncc(CN2CC[C@H]3CNC[C@H]32)cn1`, “inactive”; in that of `COc1ccc(-c2cc([C@H]3CN4CC[C@H]3C[C@@H]4CNC(=O)c3ccccc3)n(C)n2)cc1OC`, “inactive”.
For `Cn1nc(-c2cccs2)cc1[C@H]1CN2CC[C@H]1C[C@@H]2CNC(=O)Nc1ccccc1`, the Potency was 100 µM (active).
In the case of `CCCNC(=O)OC[C@H]1C[C@@H]2CCN1C[C@@H]2c1cc(-c2ccc(OC)c(OC)c2)nn1C` it was “inactive”; in that of `Cc1nc(-c2ccccc2)cc([C@H]2CN3CC[C@H]2C[C@@H]3CNC2CCOCC2)n1`, 31.6 µM (active).
In the case of `Cc1nc(-c2ccccc2)cc([C@H]2CN3CC[C@H]2C[C@@H]3CNC2CCN(C)CC2)n1` it was 56.2 µM (active).
In the case of `Cc1ccc(S(=O)(=O)NC[C@H]2C[C@@H]3CCN2C[C@@H]3CN2CCN(c3ncccn3)CC2)cc1` it was “inactive”; in that of `CC(C)N1CC2CCC(C1)N2C(=O)N1CCCC1`, “inactive”; in that of `O=C1NC2(Cc3ccccc31)CN(CC1CC1)C2`, “inactive”.
